Results filed as inconclusive are left out. Where a structure was tested more than once in an assay, its records may differ in their call. Active and inactive are the calls of the source. The calls were made as follows: active = hit-call score of the fitted dose curve at least 0.9, where 1 is the maximum; inconclusive = response in the unintended direction; inactive = score below 0.9.
Legend:
[1] = LTEA_HepaRG_LDH_cytotoxicity: Cytotoxicity Assessment in the Life Technologies and Expression Analysis (LTEA) Assay (AID 2283563);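 as to AC50: LDH activity released into spent culture medium as a marker of cell death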
In short: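 Differentiated human HepaRG cells, plated 48 h beforehand, were switched to serum-free induction medium and exposed for 48 h to eight half-log concentrations (top 100 uM) in 0.5% DMSO. LDH was measured in spent medium; activity was fitted relative to DMSO vehicle.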

[2] = ATG_XTT_Cytotoxicity: Cytotoxicity Assessment in the Attagene TRANS-FACTORIAL HepG2 Assay (AID 2283584)
In short: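 HepG2 human liver cells, transiently transfected with multiple GAL4-UAS reporter units, were dosed and read at 24 h by XTT as cell number. Loss of signal was fitted relative to DMSO negative control baseline.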

[3] = TOX21_p53_BLA_p2_viability: Viability Assessment in the Tox21 HCT-116 p53 Agonism Beta-lactamase Assay, Phase 2 (AID 2283591);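 also: compound exposure lasted 16 h at 37 °C; actives lower the ATP signal meaning cytotoxicity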
In short: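 Cytotoxicity readout: CellTiter-Glo ATP luminescence, 30 min at room temperature, after the beta-lactamase read. Cells were HCT116 exposed 16 h at 37C to compounds pin-transferred at 217-fold dilution from DMSO stocks.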

[4] = biological target: Cellular tumor antigen p53 (Homo sapiens) (UniProt P04637); test: TOX21_p53_BLA_p2_ratio: Tox21 HCT-116 p53 Agonism Beta-lactamase Assay, Ratio, Phase 2 (AID 2283592)
In short: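 Ratio endpoint: beta-lactamase cleavage of CCF4-AM, blue (460 nm) over green (530 nm). HCT116 reporter line; 16 h treatment, 37C; substrate 2 h RT.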

[5] = TOX21_p53_BLA_p3_viability: Viability Assessment in the Tox21 HCT-116 p53 Agonism Beta-lactamase Assay, Phase 3 (AID 2283593);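 also: cells exposed to compound for 16 h before reading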
In short: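 Cellular ATP was quantified by CellTiter-Glo luminescence, read after 30 min at room temperature. Beforehand, HCT116 cells (4000/well) received compound 5 h post-seeding, 217-fold diluted from DMSO, then incubated 16 h at 37C.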

[6] = biological target: Cellular tumor antigen p53 (Homo sapiens) (UniProt P04637); test: TOX21_p53_BLA_p3_ratio: Tox21 HCT-116 p53 Agonism Beta-lactamase Assay, Ratio, Phase 3 (AID 2283596)
In short: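 Cells were seeded at 4000/well, rested 5 h at 37C, then dosed with DMSO compound solutions (217-fold dilution) for 16 h. CCF4-AM substrate was loaded for 2 h at room temperature, and the 460/530 nm emission ratio was fitted for gain of signal versus DMSO.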

[7] = TOX21_p53_BLA_p4_viability: Viability Assessment in the Tox21 HCT-116 p53 Agonism Beta-lactamase Assay, Phase 4 (AID 2283597);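 also: hits lower the luminescence signal meaning cytotoxicity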
In short: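 Cytotoxicity was inferred from loss of CellTiter-Glo luminescence. HCT116 cells had been dosed with compounds after 5 h plating, incubated 16 h at 37C and 5% CO2, and exposed to the CCF4-AM substrate for 2 h.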

[8] = biological target: Cellular tumor antigen p53 (Homo sapiens) (UniProt P04637); test: TOX21_p53_BLA_p5_ratio: Tox21 HCT-116 p53 Agonism Beta-lactamase Assay, Ratio, Phase 5 (AID 2283599)
In short: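 Beta-lactamase reporter ratio (blue 460 nm over green 530 nm, 405 nm excitation) after 2 h CCF4-AM loading, in HCT-116 cells exposed 16 h at 37 C to compounds pinned at 217-fold dilution. Increases relative to DMSO baseline scored.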

[9] = TOX21_p53_BLA_p5_viability: Viability Assessment in the Tox21 HCT-116 p53 Agonism Beta-lactamase Assay, Phase 5 (AID 2283600)
In short: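 Luciferase-coupled ATP quantitation of cells treated for 16 h (37C, 5% CO2) with test chemicals delivered in DMSO via a 217-fold dilution; 4000 cells/well; reagent incubated 30 min at room temperature before luminescence reading.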

[10] = biological target: Cellular tumor antigen p53 (Homo sapiens) (UniProt P04637); test: TOX21_p53_BLA_p4_ratio: Tox21 HCT-116 p53 Agonism Beta-lactamase Assay, Ratio, Phase 4 (AID 2283601)
In short: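 Signal is the blue/green (460nm/530nm) ratio of cleaved versus uncleaved CCF4-AM substrate, read after 2 h substrate loading. Cells were HCT116 carrying the p53-responsive beta-lactamase reporter, dosed 16 h at 37C, 5% CO2; CellTiter-Glo measured in parallel.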

[11] = Tanguay_ZF_120hpf_MORT_legacy: (Legacy) Oregon State University Tanguay Lab 120 Hour Post-fertilization zebrafish Assay for Mortality (AID 2283633)
In short: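 Dechorionated Tropical 5D wild-type zebrafish embryos, one per well from 6 hpf, were statically exposed at 28C in the dark until 120 hpf (0.64% DMSO final). Mortality was scored as present/absent by brightfield microscopy, fitted positively versus DMSO.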

[12] = Tanguay_ZF_120hpf_YSE_legacy: (Legacy) Oregon State University Tanguay Lab 120 Hour Post-fertilization zebrafish Assay for Yolk Sac Edema (AID 2283634)
In short: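 Tropical 5D wild-type embryos, dechorionated with pronase at 4 hpf, were exposed singly from 6 hpf to 120 hpf under static, sealed, dark conditions at 28C with 0.64% DMSO final. Yolk sac edema was scored present/absent by brightfield microscopy.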

[13] = Tanguay_ZF_120hpf_AXIS_legacy: (Legacy) Oregon State University Tanguay Lab 120 Hour Post-fertilization zebrafish Assay for Body Axis Malformation (AID 2283635);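 as to AC50: potency for an increased fraction of larvae scored with body axis malformation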
In short: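 Tropical 5D wild-type zebrafish embryos, dechorionated with pronase at 4 hpf, were placed singly in wells at 6 hpf and exposed statically to test chemical (0.64% DMSO final) at 28C until 120 hpf, then scored by brightfield for body axis defects.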

[14] = Tanguay_ZF_120hpf_EYE_legacy: (Legacy) Oregon State University Tanguay Lab 120 Hour Post-fertilization zebrafish Assay for Eye Malformation (AID 2283636);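 also: binary presence or absence of eye malformation scored by brightfield in 120 hpf larvae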
In short: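 Binary brightfield scoring of eye defects at 120 hpf after static exposure from 6 hpf of single pronase-dechorionated wild-type embryos (28C, 0.64% DMSO). Non-mortality endpoints omitted where embryos died; fit vs DMSO.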

[15] = Tanguay_ZF_120hpf_SNOU_legacy: (Legacy) Oregon State University Tanguay Lab 120 Hour Post-fertilization zebrafish Assay for Snout Malformation (AID 2283637)
In short: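 Binary snout-malformation call at 120 hpf in wild-type 5D embryos, chorion removed by pronase, under static exposure from 6 hpf at 28C (0.64% DMSO). Embryos dying by 24 or 120 hpf excluded.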

[16] = Tanguay_ZF_120hpf_JAW_legacy: (Legacy) Oregon State University Tanguay Lab 120 Hour Post-fertilization zebrafish Assay for Jaw Malformation (AID 2283638)
In short: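 Tropical 5D wild-type embryos, dechorionated with pronase at 4 hpf, were placed singly per well at 6 hpf and statically exposed at 28C until 120 hpf (0.64% DMSO final). Jaw malformation scored as present/absent by brightfield microscopy at 120 hpf, analyzed relative to DMSO.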

[17] = Tanguay_ZF_120hpf_OTIC_legacy: (Legacy) Oregon State University Tanguay Lab 120 Hour Post-fertilization zebrafish Assay for Otic Vesicle Malformation (AID 2283639)
In short: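 Brightfield scoring at 120 hpf, binary present/absent; DMSO negative control, 5uM trimethyltin chloride positive control. Static exposure at 28C, final DMSO 0.64% (vol/vol). Dead embryos not scored for malformation.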

[18] = Tanguay_ZF_120hpf_PE_legacy: (Legacy) Oregon State University Tanguay Lab 120 Hour Post-fertilization zebrafish Assay for Pericardial Edema (AID 2283640)
In short: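 Tropical 5D wild-type zebrafish embryos were exposed statically to 120 hpf at 28C, sealed and foil-covered, in 0.64% DMSO final. Pericardial edema was scored present/absent by brightfield microscopy; dead embryos were not scored.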

[19] = Tanguay_ZF_120hpf_BRAI_legacy: (Legacy) Oregon State University Tanguay Lab 120 Hour Post-fertilization zebrafish Assay for Brain Malformation (AID 2283641)
In short: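 Tropical 5D wild-type zebrafish embryos were exposed statically in sealed, foil-covered plates at 28C until 120 hpf, with 0.64% (vol/vol) final DMSO. Brain malformation was scored present/absent by brightfield microscopy, relative to DMSO baseline.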

[20] = Tanguay_ZF_120hpf_SOMI_legacy: (Legacy) Oregon State University Tanguay Lab 120 Hour Post-fertilization zebrafish Assay for Somite Malformation (AID 2283647)
In short: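 Tropical 5D wild-type zebrafish embryos, dechorionated with pronase at 4 hpf, were placed singly at 6 hpf and statically exposed until 120 hpf at 28C in 0.64% DMSO. Somite malformation was scored present/absent by brightfield microscopy versus DMSO.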

Measured: AC50

Sequence of Cellular tumor antigen p53 (Homo sapiens) (P04637 whole entry, looked up): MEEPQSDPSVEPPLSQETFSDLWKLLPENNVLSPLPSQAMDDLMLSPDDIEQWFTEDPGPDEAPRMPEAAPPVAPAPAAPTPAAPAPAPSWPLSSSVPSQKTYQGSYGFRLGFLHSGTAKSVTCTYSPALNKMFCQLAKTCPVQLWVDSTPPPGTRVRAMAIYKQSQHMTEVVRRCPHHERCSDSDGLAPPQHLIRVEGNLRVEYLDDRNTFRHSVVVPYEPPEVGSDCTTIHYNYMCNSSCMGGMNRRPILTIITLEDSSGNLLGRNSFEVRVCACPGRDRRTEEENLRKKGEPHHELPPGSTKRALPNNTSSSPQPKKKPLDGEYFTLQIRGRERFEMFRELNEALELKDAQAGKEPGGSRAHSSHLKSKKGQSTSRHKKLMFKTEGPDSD

COP(=S)(OC)SCn1nnc2ccccc2c1=O
inactive: [1] | [2] | [3] | [4] | [5] | [6] | [7] | [8] | [9] | [10] | [11] | [12] | [14] | [15] | [16] | [17] | [18] | [19]
active: [4] 73.9 µM | [10] 43.5 µM | [13] 17.3 µM

CCCN(CC)CC1COC2(CCC(C(C)(C)C)CC2)O1 (configuration not stated)
inactive: [1] | [3] | [4] | [5] | [7] | [9] | [11] | [12] | [13] | [14] | [15] | [16] | [17] | [18] | [19] | [20]

Cc1ccc(N=CN(C)C=Nc2ccc(C)cc2C)c(C)c1
inactive: [1] | [3] | [4] | [5] | [6] | [7] | [8] | [9] | [10] | [11] | [12] | [13] | [14] | [15] | [17] | [18] | [19] | [20]

CCCCC(O)(Cn1cncn1)c1ccc(Cl)cc1Cl (configuration not stated)
inactive: [1] | [3] | [4] | [5] | [6] | [9] | [11] | [12] | [13] | [15] | [16] | [17] | [18] | [20]
active: [7] 82 µM | [8] 72.8 µM | [10] 87 µM

Cc1c(COC(=O)[C@@H]2[C@H](/C=C(\Cl)C(F)(F)F)C2(C)C)cccc1-c1ccccc1
active: [5] 25.8 µM
inactive: [1] | [3] | [4] | [5] | [6] | [7] | [8] | [9] | [10] | [11] | [12] | [13] | [14] | [15] | [16] | [17] | [18] | [19] | [20]

Cn1c(-c2ccccc2)cc(-c2ccccc2)[n+]1C
inactive: [3] | [4] | [5] | [6] | [7] | [8] | [9] | [10] | [11] | [12] | [13] | [14] | [15] | [16] | [17] | [18] | [19] | [20]
active: [1] 66.1 µM | [4] 24.2 µM
